High-throughput results (PubChem)
A selection: hits, their analogues and other compounds. The true share with any hit is near 4.6%.
DAX1 inh-1: DAX1 (NR0B1) inhibition, primary screen; inhibition, % at 6.8 µM; actives 1.1% (n = 370,000); HEK293T StAR-luciferase reporter, SF-1/DAX-1 repression relief; AID 652010;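 active means inhibition above the mean over all tested compounds plus 3 SD, cut at about 3.6% in these data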;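 further: higher inhibition means more luminescence from relief of DAX-1 repression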
ssDAF-12 act: activators of S. stercoralis DAF-12 nuclear receptor | HEK293 ssDAF-12/GRIP1 lit1-tk-luc reporter, luminescence; % of 3 µM dafachronic acid response | activation, % at 6.8 µM | actives 1% (n = 370,000);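 active means activation above the mean over all tested compounds plus 3 SD, cut at about 0.9% in these data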
hcDAF12 agonist: activators of H. contortus DAF-12 nuclear receptor. actives 1.4% (n = 370,000). HEK293 hcDAF-12 lit1-tk-luc reporter, luminescence; 0% DMSO, 100% Δ7-dafachronic acid. activation, % at 6.8 µM;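 active means activation above the mean of all tested compounds plus 3 SD, cut at about 5.5% in these data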
DAX1 inh-2: NR0B1 (DAX1) inhibition | actives 0.99% (n = 340,000) | inhibition, % at 6.75 µM | P51843 | HEK293 Gal4-DAX1 luciferase reporter, luminescence;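 active means inhibition above the mean over all tested compounds plus 3 SD, cut at about 4.2% in these data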;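 further: inhibition shows as a rise in luminescence from relieved DAX1 repression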
Target sequence (P51843 207-470 limits assumed): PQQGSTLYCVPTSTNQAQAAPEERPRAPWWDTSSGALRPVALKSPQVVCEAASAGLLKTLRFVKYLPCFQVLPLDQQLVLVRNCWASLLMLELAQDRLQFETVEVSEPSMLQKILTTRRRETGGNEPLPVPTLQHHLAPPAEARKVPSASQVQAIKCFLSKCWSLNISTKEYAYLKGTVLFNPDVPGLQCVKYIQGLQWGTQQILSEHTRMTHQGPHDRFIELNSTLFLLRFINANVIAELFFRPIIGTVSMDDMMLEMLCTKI
hgDAF-12 ag: hgDAF-12 agonism, primary luciferase screen | HEK293 GAL4-hgDAF12 UAS-luciferase reporter, agonist luminescence; normalized to butyrate control | activation, % at 6.8 µM | actives 1.8% (n = 370,000) | AID 687014;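 active means activation above a cutoff set at the mean of all screened compounds plus 3 SD, cut at about 10% in these data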
Wee1 stabilizer: human Wee1 degradation inhibition, primary screen; P30291; HeLa Luc-Wee1K328M stability, luciferase luminescence; 100% = proteasome inhibitor MG132 effect; reporter increase, % at 5 µM; actives 1.2% (n = 220,000); AID 1321;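 active means activation above the mean of all tested compounds plus 3 SD, set per screening run, cut at about 8.8% in these data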;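 further: cells exposed to compound for 20 h before luminescence read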
Large screens that a line does not name were inactive; ! = a repeat was not active.

COc1cccc(OCc2cc(C(=O)N(C)C3CCOCC3)no2)c1	none (no result: Wee1 stabilizer)
CC[n+]1ccc(/C=C2\Sc3ccccc3N2CCCS(=O)(=O)[O-])c2ccccc21	ssDAF-12 act 1.2
Fc1cc(F)c2nc(Nc3nc4cc5c(cc4s3)OCO5)sc2c1	none
C=CCn1c(SCC(=O)c2c(N)n(C)c(=O)n(C)c2=O)nnc1-c1ccoc1C	none (no result: Wee1 stabilizer)
COc1ccc2ccccc2c1/C=N/N1C(=O)CSC1=S	none
COc1ccc(C2Nc3cccc4cccc(c34)N2)cc1Br	ssDAF-12 act 1.1 (no result: Wee1 stabilizer)
CC(=O)OCC(=O)[C@@]12OC(C)(C)O[C@@H]1CC1C3C[C@H](F)C4=CC(=O)C=CC4(C)[C@@]3(F)C(O)CC12C (some centres undefined)	none (no result: Wee1 stabilizer)
COC(=O)C1=CN(c2ccc(OC)cc2)C(N)=C(C#N)C1c1cccc2ccccc12 (centres undefined)	none (no result: DAX1 inh-2, Wee1 stabilizer)
COC(=O)[C@H](Cc1ccccc1)N(Cc1cn(Cc2ccccc2)nn1)S(=O)(=O)c1ccccc1Br	none (no result: DAX1 inh-2, Wee1 stabilizer)
C=CCn1c(=O)c2ccccc2n2c(SCc3nc4ccccc4s3)nnc12	ssDAF-12 act 1.2
COc1ccc(C(=O)Nn2c(SCc3cccc([N+](=O)[O-])c3)nc3ccccc3c2=O)cc1	none
COc1ccc(N2C(=O)c3ccccc3NC(=O)C2C(=O)NCCc2ccccc2F)cc1 (centres undefined)	none (no result: DAX1 inh-2, Wee1 stabilizer)
COc1ccc(N=C2SCC(c3ccccc3)=NN2C)cc1	DAX1 inh-2 4.3
COc1ccccc1OCC(=O)Nc1ccccn1	hgDAF-12 ag 13.1
COC(=O)C1=C(C)Nc2ccc(C)cc2S1	DAX1 inh-2 4.2
COc1cccc2cc(-c3nnc(-c4ccccc4)o3)c(=O)oc12	hgDAF-12 ag 11
COc1ccc(/C=N\NC(=O)c2ccc([N+](=O)[O-])c(C)c2)cc1COc1ccccc1C(N)=O	none (no result: Wee1 stabilizer)
CCCc1[nH][nH]c(=O)c1C(c1cccc(Cl)c1)C(C#N)C#N (centres undefined)	DAX1 inh-2 4.5
CCC(c1nnc(SCc2nc3ccccc3s2)n1Cc1ccccc1)N(C)C (centres undefined)	hcDAF12 agonist 5.7
Cc1ccc(O)c(C2=Nc3ccccc3N=C(c3cccs3)C2)c1	none
Cc1cc(C)c(C)c(S(=O)(=O)N2CCC(C(=O)NCCCN3CCCC3=O)CC2)c1C	none (no result: Wee1 stabilizer)
Cc1ccc(Sc2ncccc2C(=O)N(C)Cc2cccs2)c(C)c1	DAX1 inh-2 4.6 (no result: Wee1 stabilizer)
CC(C)N1CCCCC(NC(=O)c2ccc(Cl)cc2Cl)C1=O (centres undefined)	none (no result: DAX1 inh-2, Wee1 stabilizer)
COCCN(C(=O)COC(=O)CCC1CCCCC1)c1c(N)n(Cc2ccccc2)c(=O)[nH]c1=O	none (no result: Wee1 stabilizer)
Cc1ccc(CNC(=O)C2CCC(=O)N2C2CCCCC2)cc1 (centres undefined)	none
COc1ccccc1C(=O)NNC(=O)CCC(=O)NCc1ccccc1	hcDAF12 agonist 5.7 (no result: Wee1 stabilizer)
O=C(COC(=O)COc1ccccc1[N+](=O)[O-])Nc1ccc(S(=O)(=O)N2CCCCC2)cc1	ssDAF-12 act 1.2
COc1ccccc1N(CC(N)=O)S(=O)(=O)c1ccc(C)cc1	ssDAF-12 act 1.1
COc1ccc(CN(C(=O)c2ccco2)c2ccc(Br)cc2)cc1OC	none
O=C(Nc1nc(-c2cccs2)cs1)c1ccco1	DAX1 inh-1 4.1, hgDAF-12 ag 11
CCCN1CCCCC(NC(=O)c2c(F)cccc2F)C1=O (centres undefined)	none (no result: DAX1 inh-2, Wee1 stabilizer)
COc1ccc(S(=O)(=O)NCc2cccnc2)cc1NC(=O)c1ccccc1C	none (no result: Wee1 stabilizer)
COc1ccc(CNC2CCCc3ccccc32)cc1OC (centres undefined)	none
O=C1c2ccccc2C(c2nnnn2-c2ccc3c(c2)OCCO3)N1CCc1ccccc1F (centres undefined)	DAX1 inh-1 4.4 (no result: DAX1 inh-2, Wee1 stabilizer)
COc1ccc(N2C(=O)c3ccccc3NC23CCC(C)CC3)cc1 (centres undefined)	hgDAF-12 ag 13
CC1CCC2C(=O)N(c3ccccc3OC(=O)c3ccccc3F)C(=O)C2C1 (centres undefined)	Wee1 stabilizer 9.5
C=CCN(CC=C)Cc1cc(=O)oc2ccccc12	none (no result: DAX1 inh-2, Wee1 stabilizer)
N#Cc1ccccc1OCC(=O)Nc1ccc2c(c1)OCCCO2	none (no result: Wee1 stabilizer)
O=C(CC1CCCC1)Nc1ccc2c(c1)CCC2	hgDAF-12 ag 12
O=C(CNC(=O)c1ccncc1)N/N=C/c1ccc(Br)cc1	DAX1 inh-2 6.5
COC(=O)CCC(=O)c1oc2ccc(OC)cc2c1N	none
COc1cc(CNc2ccc3[nH]c(=O)[nH]c3c2)ccc1OCc1ccc(C)cc1	hgDAF-12 ag 12 (no result: Wee1 stabilizer)
CSCCC(NC(N)=O)C(=O)Nc1cccc(C#N)c1 (centres undefined)	DAX1 inh-2 5.1
CC(=O)Nc1ccc(/C=C/c2nc3ccccc3o2)cc1	DAX1 inh-2 4.5, hgDAF-12 ag 13 (no result: Wee1 stabilizer)
CC(=O)c1cccc(NC(=S)NC(=O)c2ccc(Cl)cc2)c1	none
COc1ccc2c(=O)cc(-c3ccccc3F)oc2c1	Wee1 stabilizer 9.4
Cc1ccccc1OCC(=O)OCC(=O)NCc1ccc2c(c1)OCO2	ssDAF-12 act 1.2 (no result: Wee1 stabilizer)
O=C(Nc1cccc(O)c1)c1noc2c1CCCCC2	none
O=C(CCc1ccccc1)Nc1cc(S(=O)(=O)N2CCOCC2)ccc1N1CCCC1	none (no result: Wee1 stabilizer)
CCOC(=O)c1c(O)c(Cl)c(C)[nH]c1=O	hgDAF-12 ag 12
O=C(CSCc1ccc(C(=O)O)cc1)Nc1ccccc1	DAX1 inh-2 5.1
COc1ccccc1CNC(=O)COC(=O)CSc1ccc(C)c(C)c1	none (no result: Wee1 stabilizer)
Nc1c2c(nc3ccccc13)CCCC2=O	hcDAF12 agonist 6.5
COc1ccccc1NC(=O)CSc1nnc(-c2ccccc2)o1	DAX1 inh-1 5.4, DAX1 inh-2 5.2, hgDAF-12 ag 11
Cc1nn(-c2ccccc2)c(C)c1-c1ccccc1O	none (no result: Wee1 stabilizer)
CCn1c(=O)cc(SCC(=O)N2CCCCC2)c2ccccc21	none
CN(c1ccccc1)S(=O)(=O)c1ccc(C(=O)NCc2ccccc2CN2CCCC2)cc1	DAX1 inh-1 4.3 (no result: Wee1 stabilizer)
CCc1ccc(NC(=O)C(=O)NCC2CCCO2)cc1 (centres undefined)	DAX1 inh-1 4.3, DAX1 inh-2 4.6
CS(=O)(=O)c1cnc2c(S(=O)(=O)c3ccccc3)cnn2c1N	Wee1 stabilizer 8.8
O=C(Nc1ccc(S(=O)(=O)NC2=NCCCCC2)cc1)c1cccc(OC(F)F)c1	none (no result: Wee1 stabilizer)
Nc1ccc2nc(COc3ccccc3)[nH]c2c1	hcDAF12 agonist 6.5 (no result: Wee1 stabilizer)
CC(C)N(C)c1ncnc2c1ncn2[C@H]1CN(Cc2cccnc2)C[C@@H](CO)O1	ssDAF-12 act 8.1 (no result: DAX1 inh-2, Wee1 stabilizer)
CCOCc1nnc(NC(=O)c2ccc3c(c2)OCO3)s1	none (no result: Wee1 stabilizer)
CCOc1ccccc1NC(=O)C(NCC1(N2CCCCC2)CCCCC1)c1ccccc1 (centres undefined)	DAX1 inh-2 4.4
Cc1ccc(-c2c(C(=O)c3ccccc3)[nH]c(N)c2C(=O)NCCc2c[nH]c3ccccc23)cc1	none (no result: DAX1 inh-2, Wee1 stabilizer)
CN1C(=O)C(CC(=O)Nc2ccc(F)cc2)N(Cc2cccs2)C1=S (centres undefined)	ssDAF-12 act 9.6
COc1cc(CCN(C(=O)c2cccc(S(C)(=O)=O)c2)C(CCc2ccccc2)c2nc3ccccc3[nH]2)cc(OC)c1 (centres undefined)	none (no result: DAX1 inh-2, Wee1 stabilizer)
OC1COC(c2ccccc2)OC1C1OC(c2ccccc2)OCC1O (centres undefined)	DAX1 inh-2 4.9 (no result: Wee1 stabilizer)
